Test results as given in the supplement of paper PMC6555819.

Key:
Test in all cases: PBM binding z-score (relative to random genomic background probes); higher = stronger binding; sequences stand for … in GC…GCGATTGACAGCGTAGAATGAAGG
[1] = system: FXR:RXRa (NR concentration 270 nM, RXRa partner concentration 90 nM)
Summary of the method: (§1)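 Scanned fluorescence from custom Agilent 4×180K protein-binding microarrays was regression-normalized. Binding z-scores use random background probes as reference. Ligand-free nuclear receptor dimers were incubated on the arrays for 1 h and detected with antibodies against each partner (one per run).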

[2] = system: LXRa:RXRa (NR concentration 270 nM, RXRa partner concentration 90 nM)
Summary of the method: as §1

[3] = system: LXRa homodimer (NR concentration 270 nM)
Summary of the method: as §1

[4] = system: LXRb:RXRa (NR concentration 270 nM, RXRa partner concentration 90 nM)
Summary of the method: as §1

[5] = system: LXRb homodimer (NR concentration 270 nM)
Summary of the method: as §1

[6] = system: PPARa:RXRa (NR concentration 270 nM, RXRa partner concentration 90 nM)
Summary of the method: as §1

[7] = system: PPARg:RXRa (NR concentration 180 nM, RXRa partner concentration 90 nM)
Summary of the method: as §1

[8] = system: PPARg:RXRa 270nM:90nM, anti-RXR (NR concentration 270 nM, RXRa partner concentration 90 nM)
Summary of the method: as §1

[9] = system: PPARg:RXRa 30nM:10nM, anti-RXR (NR concentration 30 nM, RXRa partner concentration 10 nM)
Summary of the method: as §1

[10] = system: PPARg:RXRa 90nM:30nM, anti-RXR (NR concentration 90 nM, RXRa partner concentration 30 nM)
Summary of the method: as §1

[11] = system: PPARg:RXRa DBDmut IVT, anti-RXR (DBD mutation: RXRa K156A/R161A, NR concentration 270 nM, RXRa partner concentration 90 nM)
Summary of the method: as §1

[12] = system: PPARg:RXRa IVT, anti-PPARg (NR concentration 270 nM, RXRa partner concentration 90 nM)
Summary of the method: as §1

[13] = system: PPARg DBDmut:RXRa IVT, anti-PPARg (DBD mutation: PPARg1 K132A/R137A, NR concentration 270 nM, RXRa partner concentration 90 nM)
Summary of the method: as §1

[14] = system: PPARg DBDmut IVT, anti-PPARg (DBD mutation: PPARg1 K132A/R137A, NR concentration 270 nM)
Summary of the method: as §1

[15] = system: PPARg homodimer (NR concentration 180 nM)
Summary of the method: as §1

[16] = system: PXR:RXRa (NR concentration 270 nM, RXRa partner concentration 90 nM)
Summary of the method: as §1

[17] = system: PXR homodimer (NR concentration 270 nM)
Summary of the method: as §1

[18] = system: RARa:RXR (NR concentration 270 nM, RXRa partner concentration 90 nM)
Summary of the method: as §1

[19] = system: RARa homodimer (NR concentration 270 nM)
Summary of the method: as §1

[20] = system: RARb:RXRa (NR concentration 270 nM, RXRa partner concentration 90 nM)
Summary of the method: as §1

| Sequence | PBM binding z-score [1] | PBM binding z-score [2] | PBM binding z-score [3] | PBM binding z-score [4] | PBM binding z-score [5] | PBM binding z-score [6] | PBM binding z-score [7] | PBM binding z-score [8] | PBM binding z-score [9] | PBM binding z-score [10] | PBM binding z-score [11] | PBM binding z-score [12] | PBM binding z-score [13] | PBM binding z-score [14] | PBM binding z-score [15] | PBM binding z-score [16] | PBM binding z-score [17] | PBM binding z-score [18] | PBM binding z-score [19] | PBM binding z-score [20] |
| --- | --- | --- | --- | --- | --- | --- | --- | --- | --- | --- | --- | --- | --- | --- | --- | --- | --- | --- | --- | --- |
| AAATGTAGGTTATCGGGTCATTCAGTTTGCGCAT | 3.38 | 3.09 | 1.81 | 2.9 | 0.806 | 5.21 | 7.59 | 6.43 | 4.76 | 6.15 | 8.08 | 7.95 | 2.76 | 1.48 | 3 | 3.87 | 7.01 | 3.72 | 1.36 | 2.68 |
| TTACCAAGGTGAAGGTCGGTGATCCCTCTGTAGA | 0.881 | 0.952 | -0.494 | 0.467 | -0.916 | 2.14 | 2.65 | 3.05 | 1.65 | 2.96 | 1.69 | 2.91 | -0.0946 | -0.454 | 0.55 | 0.481 | -0.271 | 1.28 | 0.175 | 1.96 |
| AACTCTAGGTAACCAAGTTCAGTGAATGCCGAAC | 0.211 | 0.537 | 0.474 | 0.24 | 0.213 | 0.878 | 0.528 | 0.367 | -0.222 | 0.0109 | 3.59 | 2.39 | -0.137 | 0.215 | 0.0478 | 1.69 | 1.29 | 0.617 | 0.354 | 0.858 |
| GGAACGAGGGCAAGTCGATAGCAGAGTTTGATGG | 0.383 | 0.00226 | -0.566 | -0.0585 | -0.781 | 1.48 | 0.928 | 0.703 | -0.275 | 0.116 | 3.57 | 2.5 | -0.206 | -0.527 | -0.162 | 0.167 | 0.469 | -0.0113 | -0.744 | 2.41 |
| GCTTACGAGTCAAAGGTTATAGCATGAATAGAAT | 2.49 | 3 | -0.0276 | 2.72 | -0.261 | 4.52 | 5.72 | 6.18 | 4.17 | 6.28 | -0.0786 | 1.3 | 0.924 | -0.155 | 0.792 | 2.73 | -0.0683 | 4.4 | -0.195 | 1.78 |
| TGAATGAGGTTATAAGATCAGGGAACGTTGCAAA | 1.18 | 1.31 | -0.538 | 0.8 | -0.0754 | 2.61 | 1.22 | 1.75 | 0.754 | 1.38 | 1.08 | 1.54 | 0.481 | 0.281 | -0.132 | 0.601 | -0.261 | 1.25 | 0.0131 | 1 |
| TCTAGCAGGCCACAGGGTCACTCAAGAGGTACGG | 1.75 | 1.69 | -0.338 | 1.82 | -1.09 | 3.23 | 2.19 | 3.02 | 2.18 | 2.65 | 1.57 | 2.41 | 0.0342 | -1.16 | 1.75 | 2.71 | -0.163 | 3.42 | -0.568 | 2.63 |
| CCTAGTGGGCCATCAGGTCATTGATATCAACGTT | 1.47 | 1.04 | 0.915 | 1.63 | -0.159 | 2.74 | 3.06 | 3.69 | 1.05 | 2.74 | 4.56 | 5.23 | -0.169 | 0.327 | 1.35 | 1.62 | 0.58 | 1.86 | 0.517 | 1.94 |
| TCGTGTAGATCAGCAGGTTAAGAAAGCTGGCCAA | -0.188 | 0.0517 | -0.312 | 0.0213 | -0.844 | 0.437 | -0.564 | 0.79 | 1.98 | 1.42 | 1.06 | -0.357 | -0.818 | -0.881 | 0.306 | -0.0142 | -0.356 | 0.167 | -0.19 | -0.0644 |
| AGAACGAGGGCACGCTGAGTTGGTAGCAGAGTAG | 0.682 | 0.402 | -0.489 | -0.113 | -0.719 | 1.87 | 1.62 | 1.46 | -0.03 | 0.942 | 4.25 | 3.68 | 0.349 | -0.628 | -0.387 | 0.612 | -0.377 | 0.517 | -1.12 | 2.46 |
| TCGAGTAGGTTAGTCGTGGCATTCAGCCAACATA | -0.318 | -0.31 | -0.35 | -0.47 | -1.11 | 0.293 | -0.232 | 0.763 | 1.36 | 0.958 | 2.28 | 1.66 | -0.875 | -1.07 | -0.343 | -0.558 | -0.596 | -0.421 | -0.619 | -0.00522 |
